SDO1 yeast rescue = restores growth of sdo1-depleted yeast; 140,000 compounds, 0.21% hits; S. cerevisiae sdo1-depleted JHY4D growth rescue, OD600 30 h; hits give high values; pdr5 snq2 efflux-pump mutant strain; z-score at 10 µM;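 active = z-score above 3 at both the 24 hr and the 30 hr optical density reads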;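 note: z-score against mean and SD of all compound wells on the same plate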
hDAT+cocaine = changed human dopamine transporter uptake under cocaine IC80; LLC-PK1 hDAT cells, [14C]-dopamine uptake with cocaine IC80; actives deviate in either direction; Q01959; B-score at 10 µM; 110,000 compounds, 1.3% hits; AID 449768;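 active = Z score or B-score, a plate-position-corrected score, falls beyond the plate's 99.7% confidence bounds, in either direction; inactive = both scores lie inside the 99.7% bounds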;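 note: scored against the spread of the other compound wells on the same plate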
PLK1 PBD inh = blocks phosphopeptide binding to human Plk1 polo box domain | inhibition, %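 (tested at about 20 µM)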 | 97,000 compounds, 0.13% hits | Plk1 PBD phosphopeptide binding, fluorescence polarization | P53350 | AID 693; in the data active = inhibition above about 34%, passing the limit was not always enough
Target sequence (P53350 whole entry, looked up, the tested form may be a part): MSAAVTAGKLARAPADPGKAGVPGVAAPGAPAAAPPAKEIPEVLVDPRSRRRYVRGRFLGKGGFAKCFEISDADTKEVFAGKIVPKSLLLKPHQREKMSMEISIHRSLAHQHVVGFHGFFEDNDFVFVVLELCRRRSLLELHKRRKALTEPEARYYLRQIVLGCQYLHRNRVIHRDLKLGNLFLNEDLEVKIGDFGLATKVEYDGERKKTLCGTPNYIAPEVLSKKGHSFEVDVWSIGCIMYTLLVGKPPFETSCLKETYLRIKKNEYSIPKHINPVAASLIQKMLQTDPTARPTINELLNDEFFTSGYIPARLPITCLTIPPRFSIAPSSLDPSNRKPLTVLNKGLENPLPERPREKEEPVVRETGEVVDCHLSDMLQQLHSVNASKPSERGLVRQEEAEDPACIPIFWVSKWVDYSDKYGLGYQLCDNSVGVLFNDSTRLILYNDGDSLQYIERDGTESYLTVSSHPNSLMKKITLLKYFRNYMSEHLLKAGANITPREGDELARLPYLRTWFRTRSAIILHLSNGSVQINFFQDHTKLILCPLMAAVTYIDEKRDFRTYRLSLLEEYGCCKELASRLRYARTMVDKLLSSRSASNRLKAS
PTK2B oligo ant = antagonists of human Pyk2 oligomerization | Q293 cells, Pyk2 FERM NanoBiT luminescence; hits give low values | Q14289 | z-score (the deposit names both 25 µM and 10 µM) | 99,000 compounds, 0.83% hits;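 active = Z-score of -3 or lower, scaled per plate to the spread of control and sample wells; inactive = z-score above -3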;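 note: negative z-score means lost luminescence so less FERM oligomerization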
Cav3 T inh = blocks human Cav3.2 T-type calcium channel. Cav3.2-expressing cells, Fluo-4 calcium fluorescence FDSS; hits give low values. B-score at 10 µM. 100,000 compounds, 4% hits. AID 449739;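 active = single-dose well whose peak fluorescence ratio is a statistical outlier from its plate by either plate-standardised score or position-corrected B-score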
PLK1 kinase inh = inhibitors of human PLK1 kinase; P53350; recombinant PLK1 kinase, TR-FRET peptide phosphorylation; inhibition, % at 10 µM; 97,000 compounds, 0.53% hits; AID 619;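 active = inhibition of 50% or more in the single-concentration screen; inactive = inhibition below 50%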;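 note: 0% = DMSO max control and 100% = H-89 dihydrochloride min control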
* marks the source's active call; other numbers are inactive results; / = not tested or not shown; [ ] = dose if it differs, or a comment. Rows were chosen to be rich in hits. Some 4.7% of all compounds tested hit in one or more screens of this group.

SMILES | SDO1 yeast rescue | hDAT+cocaine | PLK1 PBD inh | PTK2B oligo ant | Cav3 T inh | PLK1 kinase inh
O=C(CCc1ccc(S(=O)(=O)NCc2ccccc2)cc1)NCC1CCCO1 (stereo not given) | 2.35 | / | / | / | / | /
Cc1ccc(CNc2ccc(N3CCOCC3)cc2)s1 | 1.12 | -0.003 | -1.8 | -0.23 | 0.0173 | -2.9
CC1(C)Cc2ccccc2C(N/N=C/c2ccc(Cl)cc2)=N1 | -0.48 | / | / | / | / | /
O=C(c1ccc2c3n(nc2c1)-c1ccccc1CO3)N1CCCCC1 | / | 2.56* | / | / | 0.794 | /
COc1cccc(-c2nnc(NC(=O)c3ccc(S(=O)(=O)N4CCOCC4)cc3)o2)c1 | 0.84 | 0.626 | 28.8 | -1.53 | -1.41 | 5.0
O=C(NCc1cccnc1)NC1(C(F)(F)F)Oc2ccc(Cl)cc2O1 (stereo not given) | 0.74 | -7.42* | -8.6 | / | -0.192 | 2.5
Cc1nc(N)sc1N=Nc1ccc(F)cc1 | -3.27 | -0.274 | -4.9 | -0.18 | 0.804 | 58.6*
Cc1nn(Cc2ccc(F)cc2)c(C)c1NC(=O)c1cc(-c2ccc3c(c2)OCO3)on1 | -1.06 | -0.834 | 4.3 | / | 0.0455 | 6.0
N#Cc1cc2c(nc1Cl)CCCC2 | -0.34 | / | / | / | / | /
COCOc1ccc(C2CC(=O)c3c(OCOC)cc(OCOC)cc3O2)cc1 (stereo not given) | / | 1.15 | / | / | -0.265 | /
O=S(=O)(Cc1cc(Oc2ccccc2)nc(-c2ccccc2)n1)c1ccccc1 | -0.38 | -0.646 | 6.8 | -0.87 | -5.11* | -6.6
COc1ccc(N(CN2C(=O)C3C4C=CC(C4)C3C2=O)C(=O)c2ccco2)cc1 (stereo not given) | 0.49[10.9 µM] | / | 52.2* | 0.17 | / | 1.3
O=C(Oc1ccc(Cl)c2cccnc12)C12CC3CC(CC(C3)C1)C2 | -0.6 | / | / | / | / | /
N#CC(C(=O)NC1CC1)c1nc2ccccc2nc1N1CCN(C/C=C/c2ccccc2)CC1 (stereo not given) | -2.59 | -0.65 | -10.1 | -0.77 | -11.3* | -4.9
CCOC(=O)c1nn(-c2ccccc2F)c(-c2ccccc2)c1C(=O)c1ccccc1 | 0.22 | 1.17 | -10.5 | -3.95* | -4.35* | -1.0
O=C(OCCN1CCN(c2ncc(C(F)(F)F)cc2Cl)CC1)c1ccc(F)cc1 | -0.25 | 0.0841 | 22.4 | 0.04 | -0.0682 | -3.8
Cc1cc(Cl)ccc1NC(=S)NCCC(c1ccccc1)c1ccccc1 | -1.18 | 1.32 | -10.7 | -0.15 | -3.61* | -11.7
CS(=O)(=O)N(CC(=O)N1CCN(c2cccc(Cl)c2)CC1)C1CCCCC1 | 0.06 | 0.775 | -8.7 | 0.33 | -0.197 | -6.5
COc1ccccc1OCC(=O)NCCSCc1cccc(Cl)c1 | 0.65 | / | / | / | / | /
O=C(O)CSC1CC(=O)N(c2ccc(Cl)cc2)C1=O (stereo not given) | 0.39 | -0.654 | / | 1.24 | 0.246 | /
COCCCNc1c2c3c(cccc3[nH]c1=O)C(=O)c1ccccc1-2 | -0.45 | 1.21 | 18.2 | / | -11.6* | -157.6
Cc1cc(NC(=O)CSc2nc(CCC3CCCC3)nc3ccccc23)no1 | -0.32 | -0.00218 | -16.0 | -0.48 | -8.74* | -14.3
Cc1nn(-c2ccccc2)c(N2CCCC2)c1/C=N/NC(=S)Nc1ccccc1F | -1.43 | / | / | / | / | /
CCSc1nc(C)cc(C)c1S(=O)(=O)c1ccccc1C | -0.68 | 0.203 | -13.6 | -1.36 | -2.39 | -11.6
O=C1C(=O)N(CCN2CCCCC2)c2ccccc21 | 0.97 | -0.663 | -45.0 | -0.14 | 0.165 | 53.5*
SMILES | SDO1 yeast rescue | hDAT+cocaine | PLK1 PBD inh | PTK2B oligo ant | Cav3 T inh | PLK1 kinase inh
C#CCNC(=O)C1=C[C@@H](c2ccc(C(F)(F)F)cc2)[C@H](CCCO)[C@@H](OCC)O1 | / | 0.326 | / | / | -0.344 | /
Cc1ccc(NC(=O)/C(=C\C=C\c2ccccc2)NC(=O)c2ccccc2)cc1 | -0.58 | 1.5 | -6.6 | -1.1 | -5.34* | -5.4
CCC1=C[C@H]2CN(C1)Cc1c([nH]c3ccccc13)[C@@](C(=O)OC)(c1cc3c(cc1OC)N(C)[C@H]1[C@@](O)(C(=O)OC)[C@H](OC(C)=O)[C@]4(CC)C=CCN5CC[C@]31[C@@H]54)C2 | / | -1.07 | / | / | -0.661 | /
COc1ccc(-c2cc(C(=O)Nc3c(C)nn(Cc4ccc(Cl)cc4)c3C)no2)cc1 | -2.07 | 0.0166 | -17.1 | 1.05 | -4.63* | -9.8
Cc1cc(NC(=O)c2nn3cccnc3c2Cl)no1 | -0.16 | -0.0821 | -19.1 | 0.53 | -1.33 | -0.3
O=C(Nc1nnc(-c2ccc3c(c2)CCCC3)o1)C1COc2ccccc2O1 (stereo not given) | -1.91 | 0.312 | -20.8 | / | -4.88* | 3.0
COC(=O)c1ccc(CNC(=O)c2ccc(COc3ccccc3)cc2)cc1 | -1.57 | / | / | / | / | /
CC1CN(C(=O)c2ccc(N3CCCCC3)c([N+](=O)[O-])c2)CC(C)O1 (stereo not given) | 0.03 | / | / | / | / | /
CC(NC(=O)Cn1ccsc1=N)C12CC3CC(CC(C3)C1)C2 (stereo not given) | 0.34 | -6.25* | 8.6 | 0.1 | 0.349 | -14.9
Cc1ccc(Nc2nc(N)nc(CN3CCN(Cc4ccc5c(c4)OCO5)CC3)n2)cc1Cl | -1.19 | 0.346 | 19.2 | -0.85 | -5.19* | -5.5
O=C(NCCN1C(=O)S/C(=C\c2cccs2)C1=O)c1ccc(=O)[nH]c1 | 0.7 | / | / | / | / | /
O=C(CSc1ccc(Cl)cc1)N1CCN(c2ncc(C(F)(F)F)cc2Cl)CC1 | -1.68 | 1.25 | 7.3 | -0.01 | -3.81* | -5.1
O=C(Nc1nc2nc(-c3ccccc3)cc(-c3ccccc3)n2n1)c1ccco1 | -0.9 | 0.00847 | 3.0 | -3.49* | -1.09 | -7.0
CC1CC1C(=O)Nc1nc(-c2ccccc2)cs1 (stereo not given) | -1.47 | 0.845 | 2.3 | 0.23 | -4.02* | -8.0
CCn1c(COc2ccccc2C)nc2ccccc21 | -1.47 | -0.33 | 3.9 | -0.33 | -3.03 | -12.5
CC(C)(C)Cc1nc2ccccc2n1CCc1ccccc1 | -0.8 | -1.47 | 12.1 | -0.52 | -4.28* | -5.5
CCN(CC)C(=O)C1CCN(S(=O)(=O)c2ccc3oc4ccccc4c3c2)CC1 | -1.69 | 2.26* | -13.8 | -1.96 | / | -5.5
COc1ccc(CCNc2oc(COc3ccccc3F)nc2C#N)cc1OC | 0 | 0.954 | 3.1 | 0.04 | -5.07* | 0.3
CCOC(=O)C1CCCN(C(=O)c2cc3c(-c4cccc(OC)c4)nn(C)c3s2)C1 (stereo not given) | -1 | -0.243 | -6.5 | -0.58 | -4.23* | -5.8
c1ccc(-c2n[nH]c(-c3ccccc3)c2-c2nc3ccccc3[nH]2)cc1 | -1.38 | 1.68 | 7.5 | -0.88 | -5.18* | -13.1
O=c1c2ccccc2n(Cc2cccc(F)c2)c(=O)n1C1CCCC1 | -0.94 | 0.119 | 2.6 | -1.28 | / | -1.4
CC1CN(Cc2ccccc2)c2ccccc2NC1=S (stereo not given) | -2 | / | / | / | / | /
Cc1sc2nc(COC(=O)CNC(=O)c3ccc(C(C)(C)C)cc3)[nH]c(=O)c2c1C | 0.61 | / | / | / | / | /
CC(=O)c1cccc(-n2c(CCC(=O)O)ccc2-c2cccs2)c1 | 0.54 | -0.182 | -16.0 | -0.29 | 0.345 | -8.1
